In the experiment the target is T1, Serine/threonine-protein kinase Nek9 (Homo sapiens) (UniProt Q8TD19).
T1 sequence (whole entry): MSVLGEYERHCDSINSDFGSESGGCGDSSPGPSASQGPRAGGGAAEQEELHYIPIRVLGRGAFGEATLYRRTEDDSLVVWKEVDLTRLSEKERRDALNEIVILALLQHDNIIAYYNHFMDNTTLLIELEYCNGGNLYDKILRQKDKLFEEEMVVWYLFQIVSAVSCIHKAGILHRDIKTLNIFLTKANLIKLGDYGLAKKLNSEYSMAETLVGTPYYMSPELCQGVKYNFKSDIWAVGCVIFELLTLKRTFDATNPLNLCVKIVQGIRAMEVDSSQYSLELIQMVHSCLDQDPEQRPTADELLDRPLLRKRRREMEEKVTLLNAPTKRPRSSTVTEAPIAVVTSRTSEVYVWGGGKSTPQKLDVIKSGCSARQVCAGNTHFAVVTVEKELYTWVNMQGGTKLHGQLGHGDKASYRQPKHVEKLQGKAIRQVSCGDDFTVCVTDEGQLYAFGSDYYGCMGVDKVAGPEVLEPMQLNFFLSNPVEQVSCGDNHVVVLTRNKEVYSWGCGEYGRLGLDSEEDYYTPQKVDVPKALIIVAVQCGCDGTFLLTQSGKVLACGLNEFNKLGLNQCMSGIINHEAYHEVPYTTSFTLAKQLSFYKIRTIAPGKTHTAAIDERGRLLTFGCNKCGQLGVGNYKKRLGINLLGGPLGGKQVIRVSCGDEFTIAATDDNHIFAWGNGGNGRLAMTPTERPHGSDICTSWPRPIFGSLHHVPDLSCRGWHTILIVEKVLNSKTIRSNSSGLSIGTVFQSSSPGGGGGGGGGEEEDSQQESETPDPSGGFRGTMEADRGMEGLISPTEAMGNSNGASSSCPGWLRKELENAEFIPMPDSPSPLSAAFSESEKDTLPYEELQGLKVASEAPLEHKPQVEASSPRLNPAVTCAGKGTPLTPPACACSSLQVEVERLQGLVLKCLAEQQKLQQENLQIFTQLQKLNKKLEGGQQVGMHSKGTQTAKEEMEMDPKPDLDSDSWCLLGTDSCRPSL
The conditions noted are these: at 1 µM.
Broadly, the inhibition is the relative decrease from the control value, in per cent. Consider `COc1cc2ncn(-c3cc(OCc4cccs4)c(C(N)=O)s3)c2cc1OC`, for which the inhibition is 28.4%. Turning to `COc1cc(C)c(N(C)C(=O)CN(C)C)cc1Nc1nc(Nc2cccc(F)c2C(N)=O)c2cc[nH]c2n1`, the inhibition came to 3.64%. With `CN(C)CCCNc1nccc(-c2c(-c3ccc(F)cc3)nn3cc(C(F)(F)F)ccc23)n1`, the inhibition was found to be 0.61%. Turning to `COc1cccc(/C=N/Nc2ncnc3c2cnn3-c2cccc(OC)c2)c1`, the inhibition is 11.2%. As to `CCC(=O)Nc1ccc(C)c(-c2ccc(C(=O)NCC3CC3)cc2)c1`, the inhibition was 10.2%. For `CCS(=O)(=O)c1ccc(OC)c(Nc2ncc(-c3cccc(-c4ccccc4F)c3)o2)c1`, the inhibition is -0.99%. As to `C#Cc1cccc(Nc2ncnc3ccc(OCCCCNCCS(C)(=O)=O)cc23)c1`, the inhibition was found to be 10.2%. Take `CS(=O)(=O)CCNCc1ccc(-c2ccc3ncnc(Nc4ccc(OCc5ccccc5)c(Br)c4)c3c2)o1`: the inhibition turned out to be 5.79%. Take `COc1cc2ncn(-c3cc(OCCc4ccccc4)c(C(N)=O)s3)c2cc1OC`: the inhibition was 6.63%.

`NS(=O)(=O)c1ccc(N/N=C2\C(=O)Nc3ccc(-c4cnco4)cc32)cc1`: the inhibition amounted to 7.27%.

As to `Cc1ccc(C(=O)NC2CCC2)cc1-c1ccc(C(=O)NCC2CC2)cc1`, the inhibition stood at 5.58%. Regarding `COc1ccc2cc(-c3c(-c4ccncc4)nc(-c4ccc([S+](C)[O-])cc4C)n3C)ccc2c1` (stereo not given), the inhibition is -2.02%. In the case of `COc1cc(N2CCN(C(C)C)CC2)ccc1Nc1nc(Nc2ccc(F)cc2C(=O)NC[C@@H](O)CO)c2cc[nH]c2n1`, the inhibition is 15.3%.

In the case of `COc1ccc2ncn(-c3cc(O[C@H](C)c4ccccc4Cl)c(C(N)=O)s3)c2c1`, the inhibition was found to be 83.7%.

For the compound `Fc1ccc(-c2nc3n(c2-c2ccncc2)CCS3)cc1`, the inhibition came out at 6.52%.

Source of the values: ChEMBL document CHEMBL1961873, “Compounds: GSK PKIS; Assays: Nanosyn kinase panel” (2012).
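Further: each value is a mean percent inhibition of NEK9.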
